14 molecules from PubChem BioAssay (NCATS) can be followed below.

SMILES strings stand for the structures. Where “and” joins values, the source holds several entries; their conditions need not be identical. Identical values can stand only once. Records with an inconclusive call do not appear. Calls of active or inactive are those of the source. Unless noted, the call rests on the fitted dose curve; in most records, active means well fitted curve in the direction sought with a large enough effect; inconclusive means small, poorly fitted or top-dose-only effect, or another doubt; inactive means no such curve, though single readings can be large; an effect the other way counts as inactive or inconclusive. A value given as a limit tells only on which side of the number the result lay.

Test [1] in a line: KB-8-5-11 P-gp reporter qHTS against the NCATS DSHEA and TCM libraries (AID 1919977). Further: 0% is about no effect. An outline of the steps:
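Cells were seeded, allowed ~4 h to attach, dosed by pin tool (substance titrations), incubated ~72 h at 37C, then lysed with CellTiter-Glo for 30 min at room temperature before luminescence reading.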
A general note: Quantitative high-throughput screening tests each substance at several concentrations.

Test [2] is described as follows: Cell Viability - BJ (AID 421; calls by dose curve;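 further: potency means the concentration at half of the fitted maximal effect; cells exposed to compound for 40 hours at 37 °C before readout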). To be noted: BJ fibroblast viability, qHTS. The method, boiled down: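 Luminescent ATP signal (CellTiter-Glo, 20 min at room temperature) served as the read-out of viable BJ cells after 40 hours of compound treatment. Responses were scaled between DMSO and 100 uM tamoxifen, and AC50 values were obtained by Hill modeling.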
The nature of test [3]: Cell Viability - SH-SY5Y (AID 544).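 Further: 0% = DMSO alone and -100% = 100 µM tamoxifen; nearly all actives have a fitted effect of over 55% in size.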 To be noted: SH-SY5Y neuroblastoma cell viability; viability change, negative = cytotoxic: at 92.2 µM (top of the series). The method, boiled down:
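Luminescent ATP read-out (CellTiter-Glo) measures loss of viable SH-SY5Y neuroblastoma cells after 40 hr compound exposure at 37 °C. AC50 values derive from standard Hill modelling of qHTS concentration-response data.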

A short description of test [4]: Cell Viability - LYMP2-009 (AID 968).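 Further: cells exposed to compound for 24 h at 37 °C; 0% = DMSO alone and the full-kill end = tetraoctylammonium bromide at 92 µM; nearly all actives have a fitted effect of over 55% in size.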
Test [5] is described as follows: Cell Viability - LYMP2-017 (AID 972).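 Further: cells exposed to compound for 24 hours at 37 °C; on the % scale 0 is the no-effect control and ±100 the full control effect; nearly all actives have a fitted effect of over 55% in size.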 An outline of the steps: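 2500 cells/well, 5 h 37 C; cpd 24 h 37 C in complete medium; CellTiter-Glo, 30 min RT; luminescence (ATP). AC50 via Hill fit, qHTS.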
The nature of test [6]: qHTS Assay for Identification of Small Molecule Inducers of Hypoxia Response (AID 2120; active means well fitted curve in the direction sought with a large enough effect in the signal ratio, with a control signal flat, not every such curve was filed as active; the % refers to the signal ratio; further: 0% is about no effect). The method, boiled down:
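ME-180 HRE-bla cells plated in Opti-MEM/0.5% dialyzed FBS, rested 4-5 h, then dosed with compound titrations by pin tool. After 17 h at 37 degrees C, CCF4 dye loaded 2.5 h at RT; 460/530 nm ratio gave %Activity and AC50.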

Test [7] addresses Bile acid receptor (Homo sapiens) (UniProt Q96RI1). As to the kind of experiment: qHTS assay for small molecule antagonists of farnesoid X receptor signaling (AID 588526; calls by dose curve; further: on the % scale 0 is the no-effect control and ±100 the full control effect). The method, boiled down: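 Antagonist mode: titrated compounds tested against chenodeoxycholic acid stimulation (normalized to 50 uM CDCA and DMSO) in GeneBLAzer HEK293T cells for 16 h. Beta-lactamase read by CCF4 fluorescence; IC50 from Hill fits.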

The target is the same in test [8]. Kind of test: qHTS assay for small molecule agonists of farnesoid X receptor signaling (AID 588527; calls by dose curve;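 further: 0% = vehicle basal and 100% = reference agonist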). To be noted: HEK293T FXR-UAS-bla, beta-lactamase ratio, 16 h; stronger effect = higher value. An outline of the steps:
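FXR-UAS-bla HEK293T, 10% dialyzed FBS; cpds up to 92 uM titration, 16 h 37 C; CCF4 dye 2 h RT; fluorescence. Normalized to chenodeoxycholic acid 100 uM (100%) and DMSO (0%); Hill fit gives EC50, efficacy.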

Test [9] is described as follows: qHTS assay for small molecule antagonists of peroxisome proliferator-activated receptor delta signaling (AID 588535).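 Further: cells co-treated with a PPAR-delta agonist as stimulator during compound exposure.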 To be noted: HEK293T PPARd-UAS-bla, beta-lactamase FRET ratio, 18 h; 460 nm channel. The method, boiled down:
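Antagonist-mode beta-lactamase reporter (GeneBLAzer PPAR-delta-UAS-bla) in HEK293T cells, 2% charcoal/dextran FBS, 4000 cells/well. Compound titrations, 18 h at 37 C; CCF4 ratio read, IC50 and efficacy from Hill fits.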

Test [10] addresses Vitamin D3 receptor (Homo sapiens) (UniProt P11473). Kind of test: qHTS assay for small molecule antagonists of vitamin D receptor signaling (AID 588541; calls by dose curve;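 further: receptor activated by calcitriol during compound treatment; on the % scale 0 is the no-effect control and ±100 the full control effect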). An outline of the steps:
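VDR-UAS-bla HEK293T cells in 2% charcoal-stripped FBS were stimulated with 1-alpha,25-dihydroxyvitamin D3 (3 nM final) plus compound for 16 h at 37 C. The beta-lactamase CCF4 readout was normalized to 50 nM agonist and DMSO, and Hill fits gave IC50.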

Test [11] has the same target. As to the kind of experiment: qHTS assay for small molecule agonists of vitamin D receptor signaling (AID 588543; calls by dose curve;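 further: 0% = DMSO basal and 100% = reference agonist control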). An outline of the steps: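 qHTS in agonist mode: compound titrations stimulate a VDR-driven β-lactamase reporter in HEK293T cells over 16 h at 37 °C. Response normalized to 50 nM 1α,25-dihydroxyvitamin D3 = 100%, DMSO = 0%; Hill fitting gives EC50 and maximal response.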

Test [12] has as its target Thyroid hormone receptor beta (Homo sapiens) (UniProt P10828). Kind of test: qHTS assay for small molecule agonists of thyroid hormone receptor beta signaling (AID 588545; calls by dose curve). An outline of the steps:
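Agonist-mode beta-lactamase reporter assay, HEK 293 cells, 2% charcoal/dextran FBS; cells plated 4 hrs, compound 18 hrs at 37 C, CCF4 2 hrs RT. Normalized to 10 nM T3 (100%) and DMSO (0%); Hill fit gives EC50, efficacy.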

Test [13] is described as follows: qHTS assay for small molecule activators of the nuclear factor-kappa B (NF-kB) signaling pathway (AID 651749; active means well fitted activation curve with a large enough effect in the signal ratio; the % refers to the signal ratio; further: % of control where 0% means no effect). To be noted: NF-kB-bla ME-180 cells, beta-lactamase FRET ratio, 16 h; activation: stronger effect = higher value. An outline of the steps:
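NF-kB-bla ME-180 cells carrying a beta-lactamase reporter under an NF-kB response element, 2,000 cells/well, exposed to compound for 16 hr at 37C; FRET-based beta-lactamase fluorescence read-out of pathway activation.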

Test [14] can be described thus: Cellular Toxicity (caspase-3) N2a (AID 665).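 Further: compound exposure lasted 16 h at 37 °C before readout.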 To be noted: N2a cells, luminescence, normalized: DMSO 0%, 10 µM staurosporine 100%; at 92.2 µM (top of the series). The method, boiled down:
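N2a cells, 1500/well, 5 h settle at 37 °C; cpd 16 h, 37 °C; Caspase-Glo 3/7, 1 h RT; luminescence. Norm: DMSO = 0, 10 uM staurosporine = 100%. AC50, Hill fit.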

The nature of test [15]: Cell Viability - LYMP1-003 - Assay at 40 hr (AID 964). Further: on the % scale 0 is the no-effect control and ±100 the full control effect; nearly all actives have a fitted effect of over 60% in size. An outline of the steps:
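Cells were seeded at 2500 per well and incubated 5 hr at 37 C. Compounds were added across a concentration series and left 40 hr at 37 C. CellTiter-Glo was added for 30 min at room temperature before luminescence reading.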

Test [16] is described as follows: qHTS assay for small molecule agonists of the antioxidant response element (ARE) signaling pathway measured by Nrf2-dependant transcriptional activity - cell viability counter screen (AID 720653; active means well fitted curve in the direction sought with a large enough effect in the repeat runs; an effect the other way counts as inactive or inconclusive; further: on the % scale 0 is the no-effect control and ±100 the full control effect). To be noted: ARE-bla HepG2 viability, CellTiter-Glo ATP luminescence, 16 h; stronger effect = lower value. An outline of the steps:
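ARE-bla HepG2 cells treated with compounds for 16 h at 37C; this counter screen measures viability as intracellular ATP by CellTiter-Glo luminescence after 30 min at room temperature.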

Chain of Thyroid hormone receptor beta (Homo sapiens) (P10828 whole entry, looked up): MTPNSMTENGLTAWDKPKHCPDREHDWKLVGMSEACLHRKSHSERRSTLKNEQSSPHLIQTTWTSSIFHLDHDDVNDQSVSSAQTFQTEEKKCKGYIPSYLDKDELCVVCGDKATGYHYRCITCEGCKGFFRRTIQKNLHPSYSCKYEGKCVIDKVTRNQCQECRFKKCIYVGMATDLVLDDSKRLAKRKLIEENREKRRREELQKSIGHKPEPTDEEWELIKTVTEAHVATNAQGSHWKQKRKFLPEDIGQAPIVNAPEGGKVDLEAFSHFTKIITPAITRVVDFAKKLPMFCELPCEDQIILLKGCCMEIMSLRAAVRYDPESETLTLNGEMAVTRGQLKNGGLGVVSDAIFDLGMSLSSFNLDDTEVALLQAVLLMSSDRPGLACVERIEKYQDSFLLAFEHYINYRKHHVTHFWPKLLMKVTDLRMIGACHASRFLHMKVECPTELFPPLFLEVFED
Chain of Bile acid receptor (Homo sapiens) (Q96RI1 whole entry, looked up): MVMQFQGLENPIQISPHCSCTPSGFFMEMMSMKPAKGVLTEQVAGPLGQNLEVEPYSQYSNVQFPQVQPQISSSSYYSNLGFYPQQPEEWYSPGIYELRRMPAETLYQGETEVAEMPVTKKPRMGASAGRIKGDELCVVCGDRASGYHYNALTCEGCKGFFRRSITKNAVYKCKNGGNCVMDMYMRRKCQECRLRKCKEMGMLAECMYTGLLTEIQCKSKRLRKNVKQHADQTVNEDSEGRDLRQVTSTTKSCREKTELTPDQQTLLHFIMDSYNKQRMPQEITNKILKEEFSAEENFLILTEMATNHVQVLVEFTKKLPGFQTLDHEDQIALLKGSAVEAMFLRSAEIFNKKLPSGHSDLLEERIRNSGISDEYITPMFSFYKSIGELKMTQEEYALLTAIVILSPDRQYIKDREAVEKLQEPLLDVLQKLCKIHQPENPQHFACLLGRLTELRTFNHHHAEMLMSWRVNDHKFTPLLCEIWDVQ
Chain of Vitamin D3 receptor (Homo sapiens) (P11473 whole entry, looked up): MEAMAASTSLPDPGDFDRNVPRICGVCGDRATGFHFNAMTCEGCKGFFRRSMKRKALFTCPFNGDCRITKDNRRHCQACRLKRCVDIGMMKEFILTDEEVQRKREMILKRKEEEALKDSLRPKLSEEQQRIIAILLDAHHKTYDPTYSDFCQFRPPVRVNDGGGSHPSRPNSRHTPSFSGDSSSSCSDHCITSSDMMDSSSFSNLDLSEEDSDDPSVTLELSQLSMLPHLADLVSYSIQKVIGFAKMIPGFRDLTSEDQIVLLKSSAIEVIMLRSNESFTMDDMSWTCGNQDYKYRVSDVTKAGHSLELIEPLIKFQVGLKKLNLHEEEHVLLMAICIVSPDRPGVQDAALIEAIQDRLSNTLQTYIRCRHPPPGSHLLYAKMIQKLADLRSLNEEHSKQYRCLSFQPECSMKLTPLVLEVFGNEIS

For the molecule `Oc1cc(O)c2c(c1)OC(c1ccc(O)c(O)c1)C(O)C2` (stereo unspecified), the Potency entry in [1] is “inactive”.

Regarding `O=C(OC[C@H]1O[C@@H](OC(=O)c2cc(O)c(O)c(O)c2)[C@H](OC(=O)c2cc(O)c(O)c(O)c2)[C@@H](OC(=O)c2cc(O)c(O)c(O)c2)[C@@H]1OC(=O)c1cc(O)c(O)c(O)c1)c1cc(O)c(O)c(O)c1`, in [1], the Potency result was “inactive”.

On to `CCCCC[C@H](O)CC(=O)CCc1ccc(O)c(OC)c1`, for which the Potency entry in test [1] was “inactive”.

Regarding `C[C@@H]1OC(O[C@H]2[C@H](O)[C@@H](O)[C@H](OC[C@H]3O[C@@H](OC(=O)[C@]45CCC(C)(C)C[C@@H]4C4=CCC6[C@@]7(C)CC[C@H](OC8OC[C@H](O)[C@H](O)[C@H]8OC8O[C@@H](C)[C@H](O)[C@@H](O)[C@H]8O)[C@@](C)(CO)C7CC[C@@]6(C)[C@]4(C)CC5)[C@H](O)[C@@H](O)[C@@H]3O)O[C@@H]2CO)[C@H](O)[C@H](O)[C@H]1O` (stereo partly specified), the Potency result in [1] is “inactive”.

Regarding `C=C1[C@H]2CC[C@H](C(=O)O)[C@@]23CC[C@H](C3)C1(C)C`, the Potency result in [1] is “inactive”.

Regarding `CCCCCCCCCCCCCCCCCCCCCCCCCCCCCCO`, in [1], the activity change, negative = inhibition was 8.26% [at 3.26 µM] (inactive).

As to `O=C(/C=C/c1ccc(O)c2c1[C@H](C(=O)O)[C@@H](c1ccc(O)c(O)c1)O2)O[C@H](Cc1ccc(O)c(O)c1)C(=O)O`, in test [1], the Potency result is “inactive”.

On to `C=C1C[C@]23CC[C@H]4[C@@](C)(CCC[C@@]4(C)C(=O)O)[C@@H]2CC[C@@]1(O[C@@H]1O[C@H](CO)[C@@H](O)[C@H](O)[C@H]1O[C@@H]1O[C@H](CO)[C@@H](O)[C@H](O)[C@H]1O)C3`, for which the Potency entry in test [1] is “inactive”.

`O=C(OC[C@H]1O[C@@H](OC(=O)c2cc(O)c(O)c(O)c2)[C@H](OC(=O)c2cc(O)c(O)c(O)c2)[C@@H](OC(=O)c2cc(O)c(O)c(O)c2)[C@@H]1O)c1cc(O)c(O)c(O)c1`: in test [1], the Potency entry is “inactive”.

Turning to `CC1=C2[C@H]([C@@H](C)CC[C@@H]2/C=C(\C)C(=O)O)[C@@H](O)C1`, the Potency entry in test [1] is “inactive”.

`CCCCCCCCC/C=C/C(=O)CCc1ccc(O)c(OC)c1`: the Potency result in test [1] is “inactive”.

As to `C=C(C)[C@H]1CC=C(C)C(=O)C1`, the Potency result in test [1] is “inactive”.

On to `CC(C)(c1ccccc1)c1ccc(O)cc1`, for which, in test [2], the Potency was > 92 µM (inactive). Besides, the Potency result in [3], in test [4] and in test [5] was “inactive” in each case. Also, the outcome in test [6], in test [7], in [10], in test [11] and in [12] was inactive. The activation is 1.02% (inactive) and 4.37% (inactive) in [8]; -0.397% (inactive) and -3.49% (inactive) in test [13]. The max response in test [9] turned out to be 13%.

`CCCCOCCOP(=O)(OCCOCCCC)OCCOCCCC`: in test [2], the Potency is > 92 µM (inactive). For the same molecule, the caspase-3 activation in [14] is -1.18% (inactive). Moreover, the Potency result in test [15], in [4] and in test [5] was “inactive” throughout. The molecule was classed as inactive in [6], in test [10], in test [11] and in test [12]. Further, the max response in [9] is 25%; in test [16] it was -2.06% (inactive) and 1.41% (inactive). For the same molecule, the activation in test [13] was -1.15% (inactive) and -0.483% (inactive).
